Reference: the supplement of paper PMC3334620
Whole data set: some 33,000 sequences, median “E-score (-0.5 to 0.5)” near -0.016, cut for the highest 2% near 0.32. This excerpt belongs to a sample that is enriched for the highest values.

These sequences were tested against T1, Stp1 (UniProt B3LFK1) (assay: PBM E-score (8-mer binding enrichment) (E-score (-0.5 to 0.5)); higher = stronger / more preferred TF binding). Settings: protein concentration: 200 nM; construct: GST-full length.
T1 sequence: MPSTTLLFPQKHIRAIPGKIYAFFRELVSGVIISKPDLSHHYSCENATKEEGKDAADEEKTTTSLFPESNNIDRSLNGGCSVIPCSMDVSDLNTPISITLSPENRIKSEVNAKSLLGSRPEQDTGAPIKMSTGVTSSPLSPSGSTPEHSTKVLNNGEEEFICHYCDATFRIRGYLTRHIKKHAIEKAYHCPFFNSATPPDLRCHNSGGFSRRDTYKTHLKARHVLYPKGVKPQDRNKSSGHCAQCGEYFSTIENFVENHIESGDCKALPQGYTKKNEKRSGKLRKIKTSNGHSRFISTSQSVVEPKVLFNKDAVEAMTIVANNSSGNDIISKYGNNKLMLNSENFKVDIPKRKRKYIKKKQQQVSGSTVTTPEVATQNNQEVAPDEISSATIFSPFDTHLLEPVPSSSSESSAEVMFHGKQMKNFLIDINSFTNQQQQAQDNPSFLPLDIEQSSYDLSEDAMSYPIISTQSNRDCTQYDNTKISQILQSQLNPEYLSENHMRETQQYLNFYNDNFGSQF
In short: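 Using PURExpress in vitro transcription/translation, GST-tagged yeast transcription factors were made in full-length or DNA-binding-domain form. These were applied at about 100-200 nM to double-stranded universal all-10-mer Agilent arrays, and bound protein was detected with fluorescent anti-GST. Scans were normalised with masliner before the Universal PBM Analysis Suite assigned E-scores to ungapped eight-base words pooled with their reverse complements.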

Sequence | PBM E-score
ACAAGGGA | -0.144
CCGCCTTA | 0.201
ACCTTTCT | -0.0776
GCAGCGGA | -0.0607
ACAGTGCC | 0.321
CAACCTGG | -0.101
GCGGCACA | 0.463
CAGCGTTC | 0.0494
AAGAGCGA | -0.231
CCACACTA | 0.127
ATTGCGCC | 0.308
AGAGGCGC | 0.327
CATAAGGC | 0.344
GCGACTGA | -0.227
AAAGTCGA | -0.15
CTCCCCTC | -0.3
CCAGTGCC | 0.179
GAGCCGTA | 0.468
ATAGCGCG | 0.136
CAGCGCGG | 0.211
CACCGCGC | 0.166
GACTGACC | -0.312
GCGGCGAC | 0.434
GTTATAAA | 0.0721
GGCACAAA | 0.374

Sequence | PBM E-score
TATAGAGA | 0.0248
CGCGCGCA | 0.272
GAGGCCAA | -0.164
CCGCGCAG | 0.221
AATAAATG | 0.219
AATACGGC | 0.453
AGGCACAG | 0.133
TCTCAACA | 0.0271
ACAGATAA | -0.0189
CGCGCGAC | 0.12
GCCGCACA | 0.452
AGGCGCAA | 0.279
GTGGTCTA | -0.307
CTCTGGCA | -0.203
AGCGCGGG | 0.098
CAGGCCAG | -0.0909
AGGCTCAA | 0.0744
CCGCACGA | 0.27
CTGCTTCA | -0.155
CATCGCCC | -0.0878
GAGCCGCA | 0.448
GATGCGGC | 0.47
CGCCTTTC | 0.354
AAGCCGCA | 0.386
AACTGGAT | 0.0626

Sequence | PBM E-score
CCGAGGAG | -0.0986
AGATGAGG | -0.192
AAAACCTA | 0.0597
AACGGCTG | 0.0994
AAACGGAG | 0.18
GCGGCAAC | 0.384
CCTCTCCC | -0.253
AAGCCGAG | -0.0198
AAGAGCCT | 0.134
GAAATGCC | 0.358
GCGCATCC | 0.0373
TAGTGCAA | 0.0577
CGATTAGA | 0.083
ATGTGCGG | 0.213
CGTGCAAC | 0.138
ACGTGCGC | 0.165
CTTGATCC | 0.0811
ATGAAGAC | 0.0861
CCGTGCTC | 0.261
CGTGCCCC | 0.0449
TCTCGGCA | 0.045
CTGCTGCA | -0.169
GTTGAATA | 0.0719
ACGCGGTC | -0.0102
ACATGGCT | -0.137

Sequence | PBM E-score
CCCGTGCA | 0.0223
ACTTAGAA | 0.0195
AGATAACT | -0.103
CGATAGGC | 0.135
CACCGTTA | 0.0959
GACGGGGC | 0.143
AAGGCGAG | -0.158
TACTAGGA | -0.15
CTGCGAAG | -0.175
AATTGCCA | -0.00723
GAGATATC | 0.0576
ATCTTTAG | 0.0678
ACGGCAGA | 0.367
CGCGGTAG | 0.0224
GTTTATTA | 0.0702
ACACGGAG | 0.295
CACCCACC | -0.192
AGTCTTCC | -0.0735
TATTGCGA | 0.165
ACGCCTTC | 0.204
CGGCGACG | 0.349
ATCTTCAT | -0.0473
AAAGTTAA | 0.102
ACGGAGCT | 0.087
ATTCGCCC | -0.0713

Sequence | PBM E-score
CGACTACC | -0.22
CTGGCACA | -0.187
CCTTAACC | -0.221
ACCGTAAA | 0.0391
CAGGCACA | -0.259
GGCATTAA | 0.319
CCTTTCCG | 0.0145
ATCGCGCG | 0.235
CGGGCACA | -0.106
CACTAGTG | 0.056
AGTGCCAA | -0.0972
CGGCCGTA | 0.37
CTGACCAG | -0.136
CCCCGTTC | -0.235
CGGCCGGA | -0.15
ACGGCCCA | 0.333
AACTCTAA | -0.00844
GCACTAAC | 0.042
GCAGGCAC | 0.0604
CCGGCACA | 0.106
CTCGGCTA | 0.0804
GGGCAGAA | 0.0536
GAAGGCGA | 0.129
CCTAACAG | 0.121
GCGGCGGA | 0.358

Sequence | PBM E-score
AACGCCGT | 0.482
GGGCGGAA | -0.0696
AATTGCCC | 0.0223
GTGCGGCA | 0.469
GAACGGCC | 0.233
AAAGCGGA | 0.0227
GAGGACAA | -0.101
ACCAGAGC | -0.0074
AGGCACGA | 0.267
ATACTCGC | -0.0916
AGTATTCG | 0.0476
CATTGCGG | 0.158
CCCCGCAG | -0.0786
AGATGCCG | 0.397
GGGCCGTA | 0.369
AAAGTCTG | -0.115
CAAGGCAC | 0.356
ATGAGTAC | 0.0493
AATAAGGC | 0.231
ACGTTTAT | 0.0901
CCCGTACA | -0.0395
AGGCGTCG | 0.253
CCTGCACC | -0.271
AACGCCTA | 0.0856
CGCCGGCG | 0.312

Sequence | PBM E-score
AACGCGGA | 0.0987
GGATTGAA | -0.0161
GAGAACAA | 0.145
CAAGGCGC | 0.4
AAGAACGC | 0.185
AGCGGCGG | 0.337
CAGAGGTA | 0.062
CTCATCTC | 0.0521
GGCGGCAC | 0.446
CCCTACAG | -0.178
GTCGCAAA | 0.155
AACGGCAT | 0.451
CTCGAAAG | -0.053
CTCAGGTC | -0.196
ACGTGTCA | -0.0154
AGGCACCC | -0.00944
ATTTGCCC | 0.109
CACGGCTA | 0.415
CCTAATCA | -0.0333
ATAGAAAT | 0.197
CGATGATC | -0.0137
CCTTGCGC | 0.138
AGCCGTTA | 0.159
